Bioassay records as filed in PubChem.
LDHA inh: LDHA (human) enzyme inhibition; P00338; purified LDHA, NADH/diaphorase-resazurin fluorescence; hits give low values; activity change, % (values are at about 110 or 230 µM); 480,000 tested, 0.15% active; AID 1347041; in the data active = activity change below about -30%
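Human LDH5 (2 nM) was incubated with 0.06 mM NADH and 0.2 mM pyruvate for 5 min at room temperature in Tris pH 7.4. Remaining NADH was coupled through diaphorase/resazurin, and resorufin fluorescence was read at 0 and 20 min.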
TRHR enhancer: TRH receptor (human) allosteric enhancement; P34981; TRHR cells, fluo-8 calcium fluorescence, EC20 TRH enhancement; enhancement, % at 2 µM; 360,000 tested, 0.66% active; AID 493056; in the data active = enhancement above about 30%
Target sequence (P34981 whole entry, looked up): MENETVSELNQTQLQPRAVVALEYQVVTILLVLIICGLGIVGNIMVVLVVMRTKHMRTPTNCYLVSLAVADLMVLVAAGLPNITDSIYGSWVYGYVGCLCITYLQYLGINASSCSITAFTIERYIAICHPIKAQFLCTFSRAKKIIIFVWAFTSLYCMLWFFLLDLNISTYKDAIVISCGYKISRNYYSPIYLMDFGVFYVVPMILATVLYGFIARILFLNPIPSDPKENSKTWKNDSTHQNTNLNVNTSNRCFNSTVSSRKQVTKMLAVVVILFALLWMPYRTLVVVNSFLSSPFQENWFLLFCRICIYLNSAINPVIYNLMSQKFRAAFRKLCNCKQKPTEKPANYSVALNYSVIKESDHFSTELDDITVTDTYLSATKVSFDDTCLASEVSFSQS
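Enhancer read-out: after compound pinning and an initial kinetic agonist-mode read, an EC20 of TRH (10 nM final) was injected and fluo-8 calcium signal (Ex 480/Em 530) followed at 1 s/cycle for 100 cycles in TRHR-expressing cells.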
TRHR ag: TRH receptor (human) agonism | 360,000 tested, 0.18% active | AID 493084 | P34981 | activation, % at 2 µM | TRHR cells, calcium flux fluo-8, FDSS agonist mode
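Read-out: compound-evoked intracellular calcium rise in TRHR cells, fluo-8 dye, kinetic FDSS fluorescence at 1 s/cycle following a 10-cycle baseline. Cells cultured overnight before dye loading (30 min–1.5 h, RT).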
D1 PAM: human D1 dopamine receptor positive modulation. P21728. HEK293 TREx D1 cells, calcium flux, dopamine EC20 potentiation. potentiation, % at 10 µM. 360,000 tested, 0.036% active. AID 504651; in the data active = potentiation above about 30%
D1 antag: antagonists of human D1 dopamine receptor; P21728; HEK293 TREx D1 cells, calcium flux, dopamine EC80; hits give low values; activity change, negative = inhibition, % at 10 µM; 360,000 tested, 3.2% active; in the data active = activity change below about -30%
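Tetracycline-induced HEK293 Trex D1 cells, force-coupled to calcium, dye-loaded; compounds added and read 180 s, then EC80 dopamine added and calcium flux tracked kinetically another 180 s.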
D1 ag: human D1 receptor agonism | P21728 | HEK293 T-REx D1 cells, calcium flux, agonist mode | activation, % at 2 µM | 360,000 tested, 1% active | AID 504660
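Agonism was scored from calcium flux recorded over 180 s (1 read/s) after pintool compound addition, following a 10-cycle baseline. Cells were inducible force-coupled HEK293 TREx D1, plated overnight at 30 C and loaded with no-wash calcium dye.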
A number is an active result; ! = a repeat was not active. The list is not random: actives were taken first. Their share in the collection is about 3.6%. Rule as the data show it, unless noted: active = activation above about 30%; inactive = the rest.

`O=C(COC(=O)c1ccncc1)NC(=O)C1CCCCC1` gave LDHA inh inactive, TRHR enhancer inactive, TRHR ag inactive, D1 PAM inactive, D1 antag -36 and D1 ag inactive.
`CC(=O)c1ccc(OCCCC(=O)NC2CCCc3ccccc32)cc1` (stereo not drawn) gave LDHA inh inactive, TRHR enhancer inactive, TRHR ag inactive, D1 PAM inactive, D1 antag -32 and D1 ag inactive.
For N#Cc1nc(/C=C/c2ccc(F)cc2)oc1N1CCCC1 the results were LDHA inh inactive.
For CCC(C)(C)NC(=O)C1CCC(CNS(=O)(=O)c2cccc3nsnc23)CC1 (stereo not drawn) the results were LDHA inh inactive, TRHR enhancer inactive, TRHR ag inactive, D1 PAM inactive, D1 antag -40.1 and D1 ag inactive.
Screening Cc1nonc1NC(=O)COc1ccc(C(C)C)cc1 returned LDHA inh inactive.
CC1CCN(c2nc(-c3ccccc3)c(C#N)c(=O)[nH]2)CC1 was read as LDHA inh inactive, TRHR enhancer inactive, TRHR ag inactive, D1 PAM inactive, D1 antag -39 and D1 ag inactive.
Screening COc1ccc(OC)c(NC(=O)c2ccc(CN3CCc4ccccc4C3)cc2)c1 returned LDHA inh inactive, TRHR enhancer inactive, TRHR ag inactive, D1 PAM inactive, D1 antag inactive and D1 ag inactive.
CCC(C)NCCOc1cccc(Br)c1 (stereo not drawn) was read as LDHA inh inactive, TRHR enhancer inactive, TRHR ag inactive, D1 PAM inactive, D1 antag inactive and D1 ag inactive.
`O=C(CSc1nc(O)c(Cc2ccccc2)c(=O)[nH]1)Nc1ccccc1` gave LDHA inh inactive, TRHR enhancer inactive, TRHR ag inactive, D1 PAM inactive, D1 antag inactive and D1 ag inactive.
`COc1ccc(CN2CCC(CO)(Cc3cccc(C(F)(F)F)c3)CC2)cc1Cn1cccn1` gave LDHA inh inactive, TRHR enhancer inactive, TRHR ag inactive, D1 PAM inactive, D1 antag inactive and D1 ag 34.
For O=S(=O)(NCc1ccccc1)c1ccc(-c2cnc(C3CC3)o2)cc1 the results were LDHA inh inactive, TRHR enhancer inactive, TRHR ag inactive, D1 PAM inactive, D1 antag -38! and D1 ag inactive.
`Cc1sc2nc(CSc3ccccc3)nc(N3CCN(C)CC3)c2c1C` gave LDHA inh inactive, TRHR enhancer inactive, TRHR ag inactive, D1 PAM inactive, D1 antag -42 and D1 ag inactive.
Cc1ccc(C(=O)NCc2ccco2)cc1[N+](=O)[O-] was read as LDHA inh inactive, TRHR enhancer inactive, TRHR ag inactive, D1 PAM inactive, D1 antag -37 and D1 ag inactive.
Screening N#Cc1ccc(COc2ccc(CCO)cc2-n2nc3ccccc3n2)cc1 returned LDHA inh inactive, TRHR enhancer inactive, TRHR ag inactive, D1 PAM inactive, D1 antag inactive and D1 ag inactive.
`COc1ccc(C2CC(Cn3cc(C#N)c(=O)n(C)c3=O)ON2C)cc1` (stereo not drawn) gave LDHA inh inactive, TRHR enhancer inactive, TRHR ag inactive, D1 PAM inactive, D1 antag -34 and D1 ag inactive.
For COc1ccc(OC(=O)c2cnccn2)cc1 the results were LDHA inh inactive.
COc1ccc(CCNC(=O)CN2C(=O)COc3ccc(S(=O)(=O)N4CCOCC4)cc32)cc1OC was read as LDHA inh inactive, TRHR enhancer inactive, TRHR ag inactive, D1 PAM inactive, D1 antag -52 and D1 ag inactive.
Screening CN(CCCc1ccccc1)CC(=O)NC(C)(C#N)C1CC1 (stereo not drawn) returned LDHA inh inactive.
Screening O=C(N/N=C/c1ccc(O)cc1)c1ccc(COc2cc(Cl)ccc2Cl)o1 returned LDHA inh inactive, TRHR enhancer inactive, TRHR ag inactive, D1 PAM inactive, D1 antag inactive and D1 ag 43.
Screening CCN(CC)CCNC(=O)c1ccc(NC(=O)c2cc(-c3ccco3)nc3ccccc23)cc1 returned LDHA inh inactive, TRHR enhancer inactive, TRHR ag inactive, D1 PAM inactive, D1 antag -40 and D1 ag inactive.
O=C(CSc1nnc(NC(=O)Nc2ccccc2)s1)Nc1cccc(F)c1 was read as LDHA inh inactive, TRHR enhancer inactive, TRHR ag inactive, D1 PAM inactive and D1 ag inactive.
For O=S(=O)(c1ccc(Oc2ccc(S(=O)(=O)N(CCO)CCO)cc2)cc1)N(CCO)CCO the results were LDHA inh inactive, TRHR enhancer inactive, TRHR ag inactive, D1 PAM inactive, D1 antag inactive and D1 ag inactive.
For COc1ccc(-c2nc(C(=O)O)cs2)cc1OC the results were LDHA inh inactive, TRHR enhancer inactive, TRHR ag inactive, D1 PAM inactive, D1 antag -36 and D1 ag inactive.
CC(CCc1ccccc1)NC(=O)CCc1cn(C)c2ccccc12 (stereo not drawn) was read as LDHA inh inactive, TRHR enhancer inactive, TRHR ag inactive, D1 PAM inactive, D1 antag -44.1 and D1 ag inactive.
For Cc1c(C(=O)Nc2ccccc2)sc(N)c1C#N the results were LDHA inh inactive.
`O=C(O)CCN1C(=O)/C(=C/c2ccc(-c3nc4ccccc4s3)o2)SC1=S` gave LDHA inh inactive, TRHR enhancer inactive, TRHR ag inactive, D1 PAM inactive, D1 antag inactive and D1 ag inactive.
For CC(C)NC(=O)CN(C)Cc1coc(-c2ccc(Cl)cc2)n1 the results were LDHA inh inactive.
CCCCCSc1nnc2c(n1)[nH]c1c(C)cccc12 was read as LDHA inh inactive, TRHR enhancer inactive, TRHR ag inactive, D1 PAM inactive, D1 antag -30.2 and D1 ag inactive.
COc1ccc(C)cc1NC(=O)CSc1nc(=O)[nH]c2c1CCCC2 was read as LDHA inh inactive, TRHR enhancer inactive, TRHR ag inactive, D1 PAM inactive and D1 ag 31.
For CC1c2[nH]c3ccccc3c2CCN1C(=O)Nc1ccccc1 (stereo not drawn) the results were LDHA inh inactive, TRHR enhancer inactive, TRHR ag inactive, D1 PAM inactive, D1 antag -36 and D1 ag inactive.
